Test results reported in PubChem BioAssay (NCATS).
Several values for one entry are separate records, joined by “and”; a condition that tells them apart may be missing. Identical values can stand only once. Results filed as inconclusive are left out. Where a call stands in place of a potency, no number is given. Activity calls are given as the source filed them. Unless noted, calls come from the whole dose curve; as a rule, active = well fitted curve in the direction sought with a large enough effect; inconclusive = small, poorly fitted or top-dose-only effect, or another doubt; inactive = no such curve, though single readings can be large; an effect the other way counts as inactive or inconclusive.

Assays:
[1] = qHTS to identify inhibitors of the type 1 interferon - major histocompatibility complex class I in skeletal muscle: primary screen against the NCATS Mechanism Interrogation Plate v5.0 (MIPE) Libary (AID 1347411); note: nearly all actives have a fitted effect of over 65% in size; note: potency is the fitted concentration of half-maximal effect
Procedure, shortened: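 Seed engineered human myoblasts (HLA-B HiBit) in medium without dexamethasone containing 4 ng/ml IFN-beta; after 1 hr add compound titrations (top 46 uM final). Incubate 24 hrs at 37 C, lyse 10 min with HiBiT reagent, read luminescence.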

[2] = molecular target: Calcium and integrin-binding protein 1 (Homo sapiens) (UniProt Q99828); assay: Primary qHTS for Identification of Calcium Integrin Binding Protein 1 (CIB1) Competitor (AID 1508620);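 note: GST tagged CIB1 binding a fluorescein labelled alphaIIb integrin peptide tracer; top concentration of the series differs between compounds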
Chain of Calcium and integrin-binding protein 1 (Homo sapiens) (Q99828 whole entry, looked up): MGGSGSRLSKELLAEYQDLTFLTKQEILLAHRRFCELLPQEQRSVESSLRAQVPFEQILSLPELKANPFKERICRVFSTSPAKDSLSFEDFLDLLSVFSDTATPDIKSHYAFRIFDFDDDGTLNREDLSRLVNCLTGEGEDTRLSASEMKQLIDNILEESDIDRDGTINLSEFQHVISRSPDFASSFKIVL
Procedure, shortened: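 CIB1-GST (1 uM final) and compound incubated 15 min at room temperature before adding FITC-alphaIIb peptide tracer (100 nM final). Competition for binding read by fluorescence polarization (ex 480, em 540) after another 15 min at room temperature.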

[3] = Primary qHTS for small molecule stabilizers of the endoplasmic reticulum resident proteome: Secreted ER Calcium Modulated Protein (SERCaMP) assay (AID 1508630)
Procedure, shortened: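 The SH-SY5Y reporter protocol was run at 3 concentrations up to 38.3 uM (primary) or 11 concentrations (follow-up): 16 h compound, 100 nM thapsigargin for 4 h, then extracellular luciferase luminescence.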

[4] = molecular target: Cytochrome P450 2D6 (Homo sapiens) (UniProt P10635); assay: Cytochrome P450 family 2 subfamily D member 6 (CYP2D6) small molecule antagonists: luciferase biochemical (cell-free) qHTS assay (AID 1645840; active = well fitted curve in the direction sought with a large enough effect in the repeat runs; an effect the other way counts as inactive or inconclusive; note: nearly all actives have a fitted effect of over 55% in size; note: potency is the fitted concentration of half-maximal effect)
Chain of Cytochrome P450 2D6 (Homo sapiens) (P10635 whole entry, looked up): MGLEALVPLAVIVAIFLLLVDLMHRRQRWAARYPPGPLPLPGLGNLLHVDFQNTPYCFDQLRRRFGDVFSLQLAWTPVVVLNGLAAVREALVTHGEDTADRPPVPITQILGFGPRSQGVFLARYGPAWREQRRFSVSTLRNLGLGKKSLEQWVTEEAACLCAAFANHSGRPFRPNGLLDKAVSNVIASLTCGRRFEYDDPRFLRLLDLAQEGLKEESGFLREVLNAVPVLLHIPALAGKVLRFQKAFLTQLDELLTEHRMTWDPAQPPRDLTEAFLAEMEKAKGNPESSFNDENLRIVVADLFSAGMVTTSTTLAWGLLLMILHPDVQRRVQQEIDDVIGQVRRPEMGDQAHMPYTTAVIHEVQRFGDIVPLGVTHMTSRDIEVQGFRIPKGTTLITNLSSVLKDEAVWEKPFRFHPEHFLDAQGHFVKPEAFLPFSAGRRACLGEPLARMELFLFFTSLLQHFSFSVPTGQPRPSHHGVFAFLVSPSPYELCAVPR
Procedure, shortened: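 P450-Glo CYP2D6 system: proluciferin substrate converted by enzyme to luciferin, read by luminescence proportional to activity. Enzyme-substrate mix with compound 10 min at room temperature, then NADPH regeneration 1 h before detection reagent.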

[5] = molecular target: Cytochrome P450 2C9 (Homo sapiens) (UniProt P11712); assay: Cytochrome P450 family 2 subfamily C member 9 (CYP2C9) small molecule antagonists: luciferase biochemical (cell-free) qHTS assay (AID 1645842; active = well fitted curve in the direction sought with a large enough effect in the repeat runs; an effect the other way counts as inactive or inconclusive; note: nearly all actives have a fitted effect of over 55% in size; note: potency is the fitted concentration of half-maximal effect)
Chain of Cytochrome P450 2C9 (Homo sapiens) (P11712 whole entry, looked up): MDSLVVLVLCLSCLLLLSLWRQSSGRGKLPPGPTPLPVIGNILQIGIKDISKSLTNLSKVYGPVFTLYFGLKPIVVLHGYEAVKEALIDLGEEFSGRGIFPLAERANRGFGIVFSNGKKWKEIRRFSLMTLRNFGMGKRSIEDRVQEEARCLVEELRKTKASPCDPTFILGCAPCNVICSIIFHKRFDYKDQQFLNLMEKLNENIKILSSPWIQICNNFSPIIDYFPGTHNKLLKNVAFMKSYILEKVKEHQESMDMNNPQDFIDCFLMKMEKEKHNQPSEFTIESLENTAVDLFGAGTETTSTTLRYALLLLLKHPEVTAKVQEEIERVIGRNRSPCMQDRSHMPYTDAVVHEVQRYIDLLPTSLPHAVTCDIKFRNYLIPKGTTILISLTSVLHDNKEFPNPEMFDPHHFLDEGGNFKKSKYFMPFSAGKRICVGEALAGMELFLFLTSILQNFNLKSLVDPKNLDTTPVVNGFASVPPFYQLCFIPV
Procedure, shortened: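 P450-Glo CYP2C9 system: proluciferin substrate with enzyme in mix containing 0.4% BSA, 10 min at room temperature, then NADPH regeneration solution added and incubated 1 h at 37C. Detection reagent stopped reaction; luminescence read after 20 min as RLU.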

[6] = Primary qHTS for inhibitors of nuclear receptor binding SET domain protein 2 (NSD2) in an isogenic RCH-ACV NSD2 p.E1099K mutant (9B) (AID 1645876); note: nearly all actives have a fitted effect of over 70% in size; note: potency is the fitted concentration of half-maximal effect
[7] = molecular target: Cytochrome P450 3A4 (Homo sapiens) (UniProt P08684); assay: Cytochrome P450 family 3 subfamily A member 4 (CYP3A4) small molecule antagonists: luciferase qHTS assay (AID 1645841; active = well fitted curve in the direction sought with a large enough effect in the repeat runs; an effect the other way counts as inactive or inconclusive; note: nearly all actives have a fitted effect of over 45% in size)
Chain of Cytochrome P450 3A4 (Homo sapiens) (P08684 whole entry, looked up): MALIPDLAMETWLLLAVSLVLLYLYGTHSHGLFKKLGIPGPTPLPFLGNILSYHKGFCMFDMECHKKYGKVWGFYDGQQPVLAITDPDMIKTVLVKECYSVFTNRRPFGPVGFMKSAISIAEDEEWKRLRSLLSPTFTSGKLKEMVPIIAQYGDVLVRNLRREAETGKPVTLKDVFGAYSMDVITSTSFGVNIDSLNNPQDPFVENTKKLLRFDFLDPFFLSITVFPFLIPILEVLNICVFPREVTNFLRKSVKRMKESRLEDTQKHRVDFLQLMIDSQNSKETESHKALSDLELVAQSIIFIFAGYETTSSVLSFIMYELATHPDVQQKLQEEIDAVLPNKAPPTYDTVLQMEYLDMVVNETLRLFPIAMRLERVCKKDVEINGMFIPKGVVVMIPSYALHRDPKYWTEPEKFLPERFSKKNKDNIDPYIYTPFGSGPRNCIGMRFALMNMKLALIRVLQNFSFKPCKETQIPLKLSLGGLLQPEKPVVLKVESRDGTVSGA
Procedure, shortened: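 Luminescent CYP3A4 activity readout: compounds plus enzyme-substrate mix 10 min at room temperature, reaction started with NADPH regenerating system for 1 h, stopped with detection reagent, read after 20 min. Ketoconazole served as control.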

[8] = Primary qHTS for inhibitors of nuclear receptor binding SET domain protein 2 (NSD2) in an RCH-ACV wild type WT cells (2C) (AID 1645877); note: nearly all actives have a fitted effect of over 70% in size; note: potency is the fitted concentration of half-maximal effect
[9] = qHTS to identify inhibitors of the type 1 interferon - major histocompatibility complex class I in skeletal muscle: primary screen against the NCATS Pharmaceutical Collection (AID 1347407);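 note: luminescence of HiBiT knocked into endogenous HLA-B as interferon-induced MHC class I level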
Procedure, shortened: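 HLA-B HiBiT myoblasts, dexamethasone-free growth medium + 4 ng/ml IFN-b; compounds pinned 1 h after seeding, […] from 46 uM; 24 h, 37 C, 5% CO2; lytic HiBiT detection, 10 min RT, luminescence.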

[10] = molecular target: Protein phosphatase 1D (Homo sapiens) (UniProt O15297); assay: RapidFire Mass Spectrometry qHTS Assay for Modulators of WT P53-Induced Phosphatase 1 (WIP1) (AID 1347424);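 note: amount of dephosphorylated VEPPL-S-QETFS peptide product formed by WIP1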
Chain of Protein phosphatase 1D (Homo sapiens) (O15297 whole entry, looked up): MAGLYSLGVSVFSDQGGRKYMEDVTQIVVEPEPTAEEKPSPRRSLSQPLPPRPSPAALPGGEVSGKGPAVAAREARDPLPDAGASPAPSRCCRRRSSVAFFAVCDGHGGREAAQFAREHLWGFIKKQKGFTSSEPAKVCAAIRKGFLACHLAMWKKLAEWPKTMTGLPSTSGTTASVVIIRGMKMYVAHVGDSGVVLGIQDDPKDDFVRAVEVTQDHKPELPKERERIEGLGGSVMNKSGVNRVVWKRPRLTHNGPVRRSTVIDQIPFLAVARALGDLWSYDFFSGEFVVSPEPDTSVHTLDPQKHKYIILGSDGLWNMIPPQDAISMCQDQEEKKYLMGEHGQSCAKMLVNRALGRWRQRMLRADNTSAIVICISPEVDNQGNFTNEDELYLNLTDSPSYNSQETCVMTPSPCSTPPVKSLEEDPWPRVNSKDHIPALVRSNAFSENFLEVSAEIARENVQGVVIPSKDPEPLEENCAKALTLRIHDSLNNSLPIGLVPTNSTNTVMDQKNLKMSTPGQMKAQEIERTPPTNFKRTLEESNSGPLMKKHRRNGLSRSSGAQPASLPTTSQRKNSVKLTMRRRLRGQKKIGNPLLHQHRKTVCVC
Procedure, shortened: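 RapidFire mass spectrometry measured dephosphorylated peptide after 5 min room-temperature reaction of 2 uM VEPPL-pS-QETFS with 10 nM WIP1 (50 mM Tris-HCl pH 7.5, 30 mM MgCl2, 0.1 mM EGTA, BSA), following 1 hr compound preincubation; 1 uM isotope-labelled product standard.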

[11] = molecular target: Protein phosphatase 1D (Homo sapiens) (UniProt O15297); assay: Rhodamine-PBP qHTS Assay for Modulators of WT P53-Induced Phosphatase 1 (WIP1) (AID 1347425)
Procedure, shortened: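 The read-out is the change in Rhodamine-PBP fluorescence (f1 - f0, ex 525/em 598 nm) as Pi is released, read each minute for 11 min. Final reaction: 5 nM WIP1, 10 uM phosphopeptide VEPPL-pS-QETFS, 10 uM Rh-PBP, 50 mM Tris-HCl pH 7.5, 30 mM MgCl2. Compound was preincubated with enzyme for 1 hour at room temperature.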

[12] = Primary qHTS for inhibitors of La Crosse Virus (LACV) - induced cell death in SH-SY5Y cells (AID 1508616);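 note: top concentration of the series differs between compounds; higher means more rescue of cells from virus-induced death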
Procedure, shortened: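 SH-SY5Y, 6000 cells/well; cpd via pin tool in DMSO; LACV 0.01 MOI; 6 d 37C 5% CO2; ATPLite, 5 min RT; luminescence normalized to ±virus DMSO controls.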

[13] = A High-Content qHTS Against Drug Library for the Identification of Small Molecules that Inhibit DYT1 Early Onset Primary Dystonia-Associated Cell Pathology (AID 1645839; calls by dose curve)
Procedure, shortened: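 High-content imaging quantified EGFP-TorsinA mislocalization in HEK293-derived cells inducibly expressing DYT1 mutant torsinA, after 48 h exposure to compound given together with tetracycline induction. Cell count served as a toxicity channel alongside %pathology.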

[14] = molecular target: Catechol O-methyltransferase (Homo sapiens) (UniProt P21964); assay: Confirmatory Screen for Target Class Profiling of Small Molecule Inhibitors of Methyltransferases (AID 1745852); settings: MTase-Glo luminescence, SAH detection, recombinant enzyme; measured here: COMT max response; stronger effect = lower value
Chain of Catechol O-methyltransferase (Homo sapiens) (P21964 whole entry, looked up): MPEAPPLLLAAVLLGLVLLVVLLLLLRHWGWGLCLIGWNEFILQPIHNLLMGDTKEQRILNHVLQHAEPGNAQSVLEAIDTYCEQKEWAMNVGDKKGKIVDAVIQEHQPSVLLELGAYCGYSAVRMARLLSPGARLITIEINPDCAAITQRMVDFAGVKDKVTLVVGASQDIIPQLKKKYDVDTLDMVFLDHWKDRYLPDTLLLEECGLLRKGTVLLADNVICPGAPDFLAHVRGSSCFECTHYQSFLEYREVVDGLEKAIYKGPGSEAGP

[15] = molecular target: Guanidinoacetate N-methyltransferase (Homo sapiens) (UniProt Q14353); assay: as above; settings: activity change, negative = inhibition: at 57.3 µM (top of the series)

In the case of `COc1ccc(Nc2nccc(NCCO)n2)cc1`, the Potency [1] is reported as “inactive” and the Potency [2] is reported as “inactive”.
In the case of `NC(=O)c1cccc(-c2cccc(OC(=O)NC3CCCCC3)c2)c1`, the Potency [1] is reported as “inactive”, the Potency [2] is reported as “inactive” and the outcome [3] is reported as “inactive”. The Potency [4] was “inactive”, the Potency [5] was “inactive” and the Potency [6] was “inactive”.
In the case of `O=C1NC(O)CCN1[C@@H]1O[C@H](CO)[C@H](O)[C@H]1O` (some centres undefined), the Potency [1] is reported as “inactive”, the Potency [2] is reported as “inactive” and the outcome [3] is reported as “inactive”. For the same molecule, the Potency [4] was “inactive”, the Potency [7] was “inactive” and the Potency [5] was “inactive”. The Potency [6] was “inactive”.
With `Nc1ccn(C[C@@H](CO)OCP(=O)(O)O)c(=O)n1` the activity change, negative = inhibition [1] was -9.6% [at 8.44 µM] (inactive) and the Potency [2] was “inactive”.
For `CCCc1nc(C(C)(C)O)c(C(=O)O)n1Cc1ccc(-c2ccccc2-c2nn[nH]n2)cc1`, the Potency [1] was “inactive”, the Potency [2] was “inactive” and the outcome [3] was “inactive”. The Potency [4] was “inactive”, the Potency [5] was “inactive” and the Potency [6] was “inactive”. For the same molecule, the Potency [8] was “inactive”.
In the case of `CCOc1cc2c(c(F)c1OCC)C(=N)N(CC(=O)c1cc(N3CCOCC3)c(OC)c(C(C)(C)C)c1)C2`, the Potency [1] is reported as 14.7 µM (active), the Potency [2] is reported as “inactive” and the outcome [3] is reported as “inactive”. For the same molecule, the Potency [4] was 5.35 µM (active), the Potency [5] was 6.01 µM (active) and the Potency [6] was 23 µM (active). The Potency [8] was 16.3 µM (active).
For `C#CCC(Cc1cnc2nc(N)nc(N)c2n1)c1ccc(C(=O)N[C@@H](CCC(=O)O)C(=O)O)cc1` (some centres undefined), the Potency [1] was “inactive”, the Potency [2] was “inactive” and the outcome [3] was “inactive”. For the same molecule, the Potency [4] was “inactive”, the Potency [5] was “inactive” and the Potency [6] was 0.0047 µM (active). For the same molecule, the Potency [8] was 0.0053 µM (active).
With `Cc1ccccc1C(=O)Nc1ccc(C(=O)N2CCCC(O)c3cc(Cl)ccc32)c(C)c1` (centres undefined) the outcome [9] was “inactive”, the Potency [1] was “inactive” and the Potency [10] was “inactive”. The outcome [11] was “inactive”, the outcome [12] was “inactive” and the Potency [2] was “inactive”. The outcome [3] was “inactive”, the Potency [5] was 27.5 µM (active) and the Potency [6] was 13.3 µM (active). The Potency [8] was 15 µM (active).
With `O=c1ccn([C@@H]2O[C@H](CO)[C@H](O)[C@@H]2F)c(=O)[nH]1` the Potency [1] was “inactive”, the Potency [2] was “inactive” and the outcome [3] was “inactive”.
In the case of `O=C(Nc1ccc(Oc2ccnc3[nH]ccc23)c(F)c1)c1cccn(-c2ccc(F)cc2)c1=O`, the Potency [1] is reported as “inactive”, the Potency [2] is reported as “inactive” and the outcome [3] is reported as “inactive”. For the same molecule, the Potency [4] was “inactive”, the Potency [5] was 1.9 µM (active) and the Potency [6] was 16.6 µM (active).
For `Nc1ccn(C2CO[C@H](CO)O2)c(=O)n1` (some centres undefined), the outcome [9] was “inactive”, the Potency [1] was “inactive” and the Potency [10] was “inactive”. For the same molecule, the outcome [11] was “inactive”, the outcome [12] was “inactive” and the outcome [13] was “inactive”. For the same molecule, the Potency [4] was “inactive”, the Potency [7] was “inactive” and the Potency [5] was “inactive”.
In the case of `CCc1nc(-c2cccc(C)c2)c(-c2ccnc(NC(=O)c3ccccc3)c2)s1`, the Potency [1] is reported as “inactive”, the Potency [2] is reported as “inactive” and the outcome [3] is reported as “inactive”. For the same molecule, the Potency [4] was “inactive”, the Potency [5] was 2.68 µM (active) and the Potency [6] was 20.5 µM (active).
In the case of `CN(CC(=O)N(Cc1ccc(C2CCCCC2)cc1)c1ccc(C(=O)O)c(O)c1)S(=O)(=O)c1c(F)c(F)c(F)c(F)c1F`, the Potency [1] is reported as “inactive”, the Potency [2] is reported as “inactive” and the outcome [3] is reported as “inactive”.
With `N#Cc1c(C2CCNCC2)cc(-c2c(O)cccc2OCC2CC2)nc1N` the Potency [1] was 8.29 µM (active), the Potency [2] was “inactive” and the outcome [3] was “inactive”. The Potency [4] was 0.674 µM (active), the Potency [5] was 8.49 µM (active) and the Potency [6] was 11.8 µM (active). For the same molecule, the Potency [8] was 9.34 µM (active), the activity [14] was -9.7% and the activity change, negative = inhibition [15] was 0.393%.
For `Cc1cc(O)c2c(c1)C(=O)c1cccc(O)c1C2=O`, the Potency [1] was “inactive”, the Potency [2] was “inactive” and the outcome [3] was “inactive”. The Potency [4] was “inactive”, the Potency [5] was “inactive” and the Potency [6] was “inactive”.
With `CCn1c(=O)c2c(nc(C=Cc3ccc(OC)c(OC)c3)n2C)n(CC)c1=O` the outcome [9] was “inactive”, the Potency [10] was “inactive” and the outcome [11] was “inactive”. For the same molecule, the outcome [12] was “inactive”, the Potency [2] was “inactive” and the outcome [13] was “inactive”. The Potency [4] was “inactive” and the Potency [6] was “inactive”.
For `COC(=O)C1C2CC3c4[nH]c5cc(OC)ccc5c4CCN3CC2CC(OC(=O)c2cc(OC)c(OC)c(OC)c2)C1OC` (centres undefined), the Potency [1] was “inactive”, the Potency [2] was “inactive” and the outcome [3] was “inactive”.
In the case of `c1ccc2c(Oc3nc(Nc4ccc(N5CCOCC5)cc4)c4ncn(C5CCCCC5)c4n3)cccc2c1`, the Potency [1] is reported as “inactive”, the Potency [2] is reported as “inactive” and the outcome [3] is reported as “inactive”. For the same molecule, the Potency [4] was “inactive”, the Potency [5] was 4.77 µM (active) and the Potency [6] was “inactive”. The Potency [8] was “inactive”, the activity [14] was 0.484% and the activity change, negative = inhibition [15] was -1.84%.
With `Cn1cc(CNCC2CCN(c3ncc(C(=O)NO)cn3)CC2)c2ccccc21` the Potency [1] was 0.117 µM (active), the Potency [2] was “inactive” and the outcome [3] was “inactive”. For the same molecule, the Potency [4] was 3.38 µM (active), the Potency [5] was “inactive” and the Potency [6] was 0.742 µM (active). The Potency [8] was 0.742 µM (active).
In the case of `OCCNC1CCCc2c1[nH]c1ccc(-c3ccccc3)cc21` (centres undefined), the Potency [1] is reported as 20.8 µM (active), the Potency [2] is reported as “inactive” and the outcome [3] is reported as “inactive”. For the same molecule, the Potency [4] was 15.1 µM (active), the Potency [5] was 26.8 µM (active) and the Potency [6] was 11.8 µM (active). The Potency [8] was 11.8 µM (active).
With `CCCCC(=O)O[C@]1(C(=O)CO)[C@@H](C)C[C@H]2[C@@H]3CCC4=CC(=O)C=C[C@]4(C)[C@@]3(F)[C@@H](O)C[C@@]21C` the Potency [1] was “inactive”, the Potency [10] was “inactive” and the outcome [11] was “inactive”. For the same molecule, the outcome [12] was “inactive”, the Potency [2] was “inactive” and the outcome [3] was “inactive”. For the same molecule, the outcome [13] was “inactive”, the Potency [5] was 15.5 µM (active) and the Potency [6] was “inactive”. The Potency [8] was 8.4 nM (active) and 33.2 nM (active).
